Assay results reported in the supplement of paper PMC10981050.
Several values for one entry are separate records, joined by “and”; a condition that tells them apart may be missing. Equal entries are not always repeated.

Assays:
Test in all cases: cell viability relative to vehicle control; higher = less cytotoxic
Details in all cases: 10 µM
K562 = tested on: K562
Method in brief: (§1)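 Screening covered the Selleck bioactive, kinase and epigenetic probe libraries, less identity-inconsistent compounds, on CRISPR-edited mutant clones and isogenic wild-type clones of four leukaemia lines. Cells, at 2000 per well in 50 µL medium, received a single 10 µM acoustically dispensed dose. After 48 h the supernatant was removed and CellTiter-Glo luminescence was read. Viability was analysed in Genedata Screener as percent of the on-plate vehicle control.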

MARIMO = tested on: MARIMO
Method in brief: as §1

MOLM14 = tested on: MOLM14
Method in brief: as §1

OCI-AML2 = tested on: OCI-AML2
Method in brief: as §1

Structure (SMILES)	cell viability (K562; SRSF2 genotype: SRSF2 P95H/wt)	cell viability (K562; SRSF2 genotype: SRSF2 wt/wt) [%]	cell viability (MARIMO; SRSF2 genotype: SRSF2 P95H/wt) [%]	cell viability (MARIMO; SRSF2 genotype: SRSF2 wt/wt) [%]	cell viability (MOLM14; SRSF2 genotype: SRSF2 P95H/wt) [%]	cell viability (MOLM14; SRSF2 genotype: SRSF2 wt/wt) [%]	cell viability (OCI-AML2; SRSF2 genotype: P95H/wt) [%]	cell viability (OCI-AML2; SRSF2 genotype: wt/wt) [%]
OCCN(CCO)c1nc(N2CCCCC2)c2nc(N(CCO)CCO)nc(N3CCCCC3)c2n1 [Dipyridamole (Persantine)]	95.7% and 95.1%	94.8	93.1	114	111	107	99.9	108
O=C(O)Cc1ccccc1Nc1c(Cl)cccc1Cl [Diclofenac Potassium]	94.4% and 99.1%	97.2	106	105	93.5	100	95.3	105
CC1CCC2(OC1)OC1CC3C4CCC5CC(OC6OC(CO)C(O)C(O)C6OC6OC(CO)C(O)C(O)C6O)CCC5(C)C4CCC3(C)C1C2C (configuration not stated) [Timosaponin A3]	7.72% and 10%	28.3	3.39	3.93	1.66	0.73	0.43	0.73
CC(C)c1nc(CN(C)C(=O)N[C@H](C(=O)N[C@@H](Cc2ccccc2)C[C@H](O)[C@H](Cc2ccccc2)NC(=O)OCc2cncs2)C(C)C)cs1 [Ritonavir]	89.2% and 88.4%	82.6	81.9	95	81.8	88.3	102	89.3
C/C=C(/C)C(=O)O[C@H]1[C@@H](OC(=O)CC(C)C)c2c(ccc3ccc(=O)oc23)OC1(C)C [Praeruptorin E]	65.9% and 77.1%	79	57.4	53.9	69.4	76.3	25.6	52.9
CN(NC(=O)CC(=O)NN(C)C(=S)c1ccccc1)C(=S)c1ccccc1 [Elesclomol (STA-4783)]	28.9% and 15.4%	51.2	11.8	21.5	0.35	0.25	2.86	12.4
CN1C(=O)c2sccc2N(C)c2nc(Nc3ccc(S(N)(=O)=O)cc3)ncc21	14% and 30.1%	63.4	22.4	25.9	5.5	3.55	8.63	10.6
CC(C)(C)c1cc(/C=C(\C#N)C(N)=S)cc(C(C)(C)C)c1O [Tyrphostin AG 879 (AG 879)]	22.1% and 17.9%	25.2	73.5	68.3	20.1	14.8	7.33	15.8
CCCCCCCCCCCCCC(=S)NCCCC[C@H](NC(=O)OCc1ccccc1)C(=O)Nc1ccccc1 [Thiomyristoyl]	82.1% and 77.7%	81.9	81.4	97.3	82	83.8	90.2	86.3
O=C(O)c1cc(C(F)(F)F)ccc1N1CC[C@H](OCc2ccccn2)C1	107% and 109%	100	114	113	102	102	106	104
OC1CCC(Oc2cccc3cnc(Nc4ccc5nc[nH]c5c4)nc23)CC1 (configuration not stated)	40.6% and 46.8%	32.7	11.5	4.14	1.38	0.57	1.67	16.3
COC(=O)Nc1nc2cc(Sc3ccccc3)ccc2[nH]1 [Fenbendazole (Panacur)]	17.8% and 31.8%	32.8	27.3	10.4	9.32	4.51	9.8	12.7
COC(=O)c1ccc(O)c(OC)c1 [Methyl Vanillate]	101% and 96.9%	102	90.7	104	103	103	95.2	107
O=C(c1cccc(Br)c1)N1CCC(N2CCCC2)CC1	105% and 98.6%	91.6	92.3	110	105	105	87.9	101
O=C(O)c1cc(O)c2c(c1)[C@@H]([C@H]1c3cc(C(=O)O)cc(O)c3C(=O)c3c(O[C@@H]4O[C@H](CO)[C@@H](O)[C@H](O)[C@H]4O)cccc31)c1cccc(O[C@@H]3O[C@H](CO)[C@@H](O)[C@H](O)[C@H]3O)c1C2=O [Sennoside B]	75.3% and 75.2%	81.5	79.3	88.2	76.2	75.6	77.4	87.7
CC(C)(C)c1cnc(CSc2cnc(NC(=O)C3CCNCC3)s2)o1	24.3% and 35.5%	27.3	9.12	4.42	3.75	0.63	4.54	18.1
OC[C@H]1O[C@@H](OCCc2ccc(O)cc2)[C@H](O)[C@@H](O)[C@@H]1O [Salidroside (Rhodioloside)]	101% and 105%	102	106	104	105	109	101	94.6
Nc1nc2ccc(OC(F)(F)F)cc2s1 [Riluzole (Rilutek)]	94.3% and 96.3%	88.4	94	90.6	81.8	98.6	103	94.8
Cc1cc(O)c(-c2ccc([C@@H](C)CN(C)C)cc2)c2c1[nH]c(=O)c1sccc12	9.34% and 22.8%	14.7	1.85	1.17	0.25	0.22	0.39	7.84
